Inconclusive results are not listed. Calls of active or inactive are those of the source. The calls were made as follows, unless noted: active = hit-call score of the fitted dose curve at least 0.9, where 1 is the maximum; inactive = score below 0.9.
Legend:
[1] = molecular target: Nucleoli Translocation, AR (gene 367) (UniProt P10275); experiment: UPITT_HCI_U2OS_AR_TIF2_Nucleoli_Antagonist: University of Pittsburgh U2OS Androgen Receptor-Transcriptional Intermediary Factor 2 (AR-TIF2) Antagonism High Content Imaging Assay for Nucleoli Translocation (AID 2283997; active = hit-call score of the fitted dose curve at least 0.9, where 1 is the maximum)
How it was run: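 An antagonist-mode imaging screen: engineered U2OS (AR-RFP, TIF2-GFP) exposed to 20 uM compound, 0.2% DMSO. Activity reflects nucleolar red fluorescence change relative to DHT baseline.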

[2] = molecular target: Nucleoli Translocation, AR (gene 367) (UniProt P10275); experiment: UPITT_HCI_U2OS_AR_TIF2_Nucleoli_Agonist: University of Pittsburgh U2OS Androgen Receptor-Transcriptional Intermediary Factor 2 (AR-TIF2) Agonism High Content Imaging Assay for Nucleoli Translocation (AID 2283998; active = hit-call score of the fitted dose curve at least 0.9, where 1 is the maximum)
How it was run: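 Red-tagged human androgen receptor co-expressed with GFP-tagged TIF2 serves as the binding reporter. Primary testing used 20 uM final (0.2% DMSO); follow-up dose response covered 0.195 to 50 uM final (0.5% DMSO).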

[3] = molecular target: Ratio of Nucleoli Translocation and Cytoplasm, AR (gene 367) (UniProt P10275); experiment: UPITT_HCI_U2OS_AR_TIF2_Nucleoli_Cytoplasm_Ratio_Antagonist: University of Pittsburgh U2OS Androgen Receptor-Transcriptional Intermediary Factor 2 (AR-TIF2) Antagonism High Content Imaging Assay for Ratio of Nucleoli Translocation and Cytoplasm (AID 2283999; active = hit-call score of the fitted dose curve at least 0.9, where 1 is the maximum;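 also: antagonists lower the DHT-driven ratio of nucleolar to cytoplasmic red signal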)
How it was run: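 This antagonist-mode endpoint tracks AR-RFP localisation, the nucleolus-to-cytoplasm intensity ratio, in TIF2-GFP-coexpressing U2OS cells. DMSO stays at or below 0.5%; testing spans 20 uM single-dose and 0.195–50 uM series, with DHT setting the activity baseline.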

[4] = molecular target: Ratio of Nucleoli Translocation and Cytoplasm, AR (gene 367) (UniProt P10275); experiment: UPITT_HCI_U2OS_AR_TIF2_Nucleoli_Cytoplasm_Ratio_Agonist: University of Pittsburgh U2OS Androgen Receptor-Transcriptional Intermediary Factor 2 (AR-TIF2) Agonism High Content Imaging Assay for Ratio of Nucleoli Translocation and Cytoplasm (AID 2284000; active = hit-call score of the fitted dose curve at least 0.9, where 1 is the maximum;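 also: hits raise the red nucleolar to cytoplasm ratio above vehicle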)
How it was run: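 Primary screen at 20 uM final (0.2% DMSO), then triplicate confirmation and dose-response from 0.195 to 50 uM final (0.5% DMSO). Cells: U2OS with AR-RFP and TIF2-GFP. Endpoint is the nucleoli/cytoplasm red-fluorescence ratio, gain-of-signal vs DMSO.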

[5] = CCTE_Harrill_HTTr_Viability_MCF7: CCTE's 6-hour Cell Viability Assessment for the High-Throughput Transcriptomics (HTTr) Platform, in MCF-7 cells cultured in DMEM + 10% fetal bovine serum, Harrill Lab (AID 2284010)
How it was run: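 Eight-point concentration series, six-hour exposure. Propidium iodide exclusion imaged to assess membrane integrity as a cytotoxicity readout; bidirectional fitting was done with DMSO as negative control and activity baseline.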

[6] = CCTE_Harrill_HTTr_Apoptosis_MCF7: CCTE's 6-hour Apoptosis Assessment for the High-Throughput Transcriptomics (HTTr) Platform, in MCF-7 cells cultured in DMEM + 10% fetal bovine serum, Harrill Lab (AID 2284011)
How it was run: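 Cells are dosed with test chemicals at eight concentrations and imaged 6 hours later for caspase-3/7 activity using a green fluorogenic detection reagent. Activity is fitted in both directions against DMSO controls.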

[7] = CCTE_Harrill_HTTr_CellCount_MCF7: CCTE's Cell Proliferation Assessment for the High-Throughput Transcriptomics (HTTr) Platform, Harrill Lab (AID 2284012; active = hit-call score of the fitted dose curve at least 0.9, where 1 is the maximum;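 also: count of Hoechst-stained nuclei per well by high-content imaging in MCF-7 cells; cells exposed to compound for six hours; intended direction is loss of nuclei count meaning fewer cells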)
How it was run: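 For this full-screen endpoint, MCF-7 cultures received eight compound dilutions for six hours. Well nuclei counts from Hoechst imaging were analyzed relative to DMSO.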

[8] = tested on: DIO1 (gene 1733); experiment: CCTE_GLTED_hDIO1: CCTE's human Deiodinase 1 (DIO1) Inhibition Assay, Great Lakes Toxicology and Ecology Division (GLTED) Lab (AID 2283987; active = hit-call score of the fitted dose curve at least 0.9, where 1 is the maximum;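 also: isolated human DIO1 enzyme in a cell-free setup rather than cells; enzyme activity read as free iodide liberated from substrate via Sandell-Kolthoff colorimetry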)
How it was run: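 Cell-free hDIO1 assay, triplicate plates. Absorbance of the Sandell-Kolthoff reaction reports enzyme-liberated iodide; iodinated chemicals or nitrite, iron and thiocyanate may interfere.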

[9] = CCTE_Shafer_MEA_acute_spike_number: CCTE's Neural Acute Assay for Total Number of Spikes, Shafer Lab (AID 2284008);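 also: curve fitted for decrease in spike count so AC50 reflects inhibitors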
How it was run: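 Cortical neurons from rat, matured to DIV 13 or 15 on microelectrode arrays, are recorded at 37 C before and during 40-min exposure to 0.03-40 uM compound. Wells need >/= 10 active electrodes.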

[10] = CCTE_Shafer_MEA_acute_firing_rate_mean: CCTE's Neural Acute Assay for Mean Firing Rate, Shafer Lab (AID 2284009);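 also: analyzed for loss of signal so actives lower firing rate relative to DMSO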
How it was run: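 Spontaneous spiking of primary rat cortical networks, DIV 13/15, 37 C. Compound 0.03-40 uM, n ≥3 wells; 40 min baseline vs 40 min treated. Endpoint fitted in loss-of-signal direction against DMSO.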

[11] = CCTE_Shafer_MEA_acute_burst_duration_mean: CCTE's Neural Acute Assay for Mean Burst Duration, Shafer Lab (AID 2284014);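 also: hits are decreases in mean burst duration relative to DMSO controls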
How it was run: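 Acute exposure of mature rat cortical networks (DIV 13 or 15) grown on microelectrode arrays to 0.03-40 uM compound. Mean burst duration compared with the 40-min pre-dose baseline over a 40-min post-dose recording at 37 C.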

[12] = CCTE_Shafer_MEA_acute_per_burst_spike_number_mean: CCTE's Neural Acute Assay for Average Number of Spikes Per Burst, Shafer Lab (AID 2284015);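 also: hits are decreases in mean spikes per burst versus baseline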
How it was run: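 Percent change in mean spikes per single-electrode burst is compared between a 40 min baseline and a 40 min recording with compound (0.03-40 uM). Cultures were rat cortical neurons on MEA plates at DIV 13 or 15, recorded at 37 C, with DMSO as the negative control.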

[13] = CCTE_Shafer_MEA_acute_interburst_interval_mean: CCTE's Neural Acute Assay for Mean Interburst Interval, Shafer Lab (AID 2284016);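 also: percent change of mean interburst interval versus each well's own pre-dose baseline; curves fitted for decrease in interburst interval relative to DMSO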
How it was run: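 Percent change in mean single-electrode interburst interval was calculated per well from 40 min recordings before and after compound (0.03-40 uM). Recordings were made at 37 C on rat cortical cultures at DIV 13 or 15, with spikes detected at 8x rms threshold.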

[14] = CCTE_Shafer_MEA_acute_burst_percentage_mean: CCTE's Neural Acute Assay for Percentage of Spikes in a Burst, Shafer Lab (AID 2284017);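 as to AC50: curve fitted for loss of signal so potency reflects decreased burst percentage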
How it was run: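 Well-level mean burst percentage from a 40-min recording after compound (0.03-40 uM) expressed as percent change from a 40-min baseline at 37C. Cultures: primary rat cortical neurons on MEA, dosed on DIV 13 or 15; fitted downward relative to DMSO.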

[15] = CCTE_Harrill_HTTr_Apoptosis_DMEM_24hr: (Pilot) CCTE's 24-hour Apoptosis Assessment for the High-Throughput Transcriptomics (HTTr) Platform, in MCF-7 cells cultured in DMEM + 10% fetal bovine serum, Harrill Lab (AID 2283983)
How it was run: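 Caspase-3/7 activity read by high-content imaging (CellEvent Green reagent) 24 h after dosing. MCF-7 cells grown in DMEM with 10% FBS received an eight-point concentration series; fits were bidirectional versus DMSO.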

[16] = CCTE_Harrill_HTTr_Apoptosis_PRF_DMEM_6hr: (Pilot) CCTE's 6-hour Apoptosis Assessment for the High-Throughput Transcriptomics (HTTr) Platform, in MCF-7 cells cultured phenol red-free DMEM + 10% charcoal-stripped fetal bovine serum, Harrill Lab (AID 2283984)
How it was run: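 Caspase-3/7 activity (CellEvent Green) read by high-content imaging 6 h after dosing, eight concentrations. Cells: MCF-7, phenol red-free DMEM with 10% charcoal-stripped serum. Curves fit both directions against DMSO.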

[17] = CCTE_Harrill_HTTr_Apoptosis_PRF_DMEM_24hr: (Pilot) CCTE's 24-hour Apoptosis Assessment for the High-Throughput Transcriptomics (HTTr) Platform, in MCF-7 cells cultured in phenol red-free DMEM + 10% charcoal-stripped fetal bovine serum, Harrill Lab (AID 2283986)
How it was run: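 Eight concentrations tested for 24 h on MCF-7 grown in charcoal-stripped serum, phenol red-free DMEM. High content imaging of CellEvent Caspase 3/7 Green signal gives apoptosis read-out, fitted both ways relative to DMSO.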

[18] = CCTE_Simmons_MITO_basal_resp_rate: CCTE's HepG2 Seahorse XF Respirometric Screening Assay at Basal Respiratory State, Simmons Lab (AID 2284001); details: actives raise or lower the signal
How it was run: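 Readout is oxygen consumption rate after test compound injection, measured by Seahorse XF in HepG2 cells. Seven concentrations from 125 nM up to 100 uM final are tested, and activity in either direction is fitted against DMSO.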

[19] = CCTE_Simmons_MITO_inhib_resp_rate: CCTE's HepG2 Seahorse XF Respirometric Screening Assay at Inhibited Respiratory State [full ETC block], Simmons Lab (AID 2284006); details: actives raise or lower the signal
How it was run: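 Test chemicals at seven final concentrations (125 nM–100 uM) in three biological replicates, with DMSO as vehicle. HepG2 oxygen consumption was then tracked on a Seahorse XF96 for 72 min through FCCP and rotenone/antimycin A phases, with the inhibited-phase rate as the endpoint.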

[20] = CCTE_Simmons_MITO_viability: CellTiter-Glo Viability Assessment for CCTE's HepG2 Seahorse XF Respirometric Screening Assay [post-hoc], Simmons Lab (AID 2284007; active = hit-call score of the fitted dose curve at least 0.9, where 1 is the maximum)
How it was run: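 Post-hoc viability check on the HepG2 respirometry plates: luciferase-based ATP signal measured once, after 90 min compound exposure spanning 125 nM–100 uM final. Activity was referenced to DMSO as baseline.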

Measured: AC50

Chain of Nucleoli Translocation, AR (gene 367) (P10275 whole entry, looked up): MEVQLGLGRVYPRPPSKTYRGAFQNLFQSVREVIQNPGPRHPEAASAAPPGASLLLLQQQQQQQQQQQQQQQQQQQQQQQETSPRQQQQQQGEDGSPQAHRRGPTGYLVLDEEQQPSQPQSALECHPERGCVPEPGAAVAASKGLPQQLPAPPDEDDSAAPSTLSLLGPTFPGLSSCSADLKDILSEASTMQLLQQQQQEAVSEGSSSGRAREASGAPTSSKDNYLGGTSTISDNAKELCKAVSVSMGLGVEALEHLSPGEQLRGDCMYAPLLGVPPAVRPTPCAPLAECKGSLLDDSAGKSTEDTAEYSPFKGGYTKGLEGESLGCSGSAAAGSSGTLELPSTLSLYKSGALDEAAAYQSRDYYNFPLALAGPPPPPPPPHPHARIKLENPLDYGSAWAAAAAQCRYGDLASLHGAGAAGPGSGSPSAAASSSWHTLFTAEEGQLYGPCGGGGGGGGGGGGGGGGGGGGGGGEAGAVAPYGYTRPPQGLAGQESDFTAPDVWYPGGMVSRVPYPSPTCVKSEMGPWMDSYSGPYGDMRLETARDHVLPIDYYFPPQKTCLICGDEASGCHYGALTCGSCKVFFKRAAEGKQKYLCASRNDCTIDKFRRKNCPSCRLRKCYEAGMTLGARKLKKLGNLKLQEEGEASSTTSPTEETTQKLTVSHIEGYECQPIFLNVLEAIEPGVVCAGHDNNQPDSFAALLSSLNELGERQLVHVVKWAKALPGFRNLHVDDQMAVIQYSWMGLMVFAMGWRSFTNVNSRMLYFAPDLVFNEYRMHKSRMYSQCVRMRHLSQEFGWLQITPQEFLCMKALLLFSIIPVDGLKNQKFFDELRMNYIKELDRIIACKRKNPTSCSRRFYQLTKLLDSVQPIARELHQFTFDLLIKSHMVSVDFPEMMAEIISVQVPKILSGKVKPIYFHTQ
Chain of Ratio of Nucleoli Translocation and Cytoplasm, AR (gene 367) (P10275 whole entry, looked up): as above

CCNc1ccccc1
inactive: [1] | [2] | [3] | [4] | [5] | [6] | [7]

O=C(O)c1cc(N=Nc2ccc(S(=O)(=O)Nc3ccccn3)cc2)ccc1O
inactive: [5] | [6] | [7] | [11] | [12] | [13] | [14]
active: [8] 27.3 µM | [9] 0.00807 µM | [10] 0.00818 µM

CC[C@H](C)C(=O)O[C@H]1C[C@@H](C)C=C2C=C[C@H](C)[C@H](CC[C@@H]3C[C@@H](O)CC(=O)O3)[C@H]21
inactive: [15] | [16] | [17] | [5] | [6]
active: [8] 48.1 µM

CCCCCCc1ccc(O)cc1O
inactive: [3] | [19] | [5] | [6] | [7] | [11]
active: [8] 128 µM | [1] 14.4 µM | [2] 14.2 µM | [4] 14.8 µM | [18] 20.4 µM | [9] 12.8 µM | [10] 12.9 µM | [12] 20 µM | [13] 30.1 µM | [14] 15 µM

Cc1ccc(O)cc1
inactive: [2] | [4] | [5] | [6] | [7]

CCCCC(CC)COC(=O)c1ccc(C(=O)OCC(CC)CCCC)cc1 (centres undefined)
inactive: [1] | [2] | [5] | [6]

Cc1[nH]cnc1C[C@H]1CCc2c(C)c3ccccc3n2C1=O
active: [18] 30.5 µM | [9] 4.12 µM | [10] 4.13 µM | [14] 9 µM
inactive: [19] | [20] | [5] | [6] | [7] | [11] | [12] | [13]

Cc1c(-c2cccnc2)c2ccccc2n1CCCCC(=O)O
inactive: [20]

CC(C)CCCCCCOC(=O)c1ccc(C(=O)OCCCCCCC(C)C)c(C(=O)OCCCCCCC(C)C)c1
inactive: [5] | [6] | [7]

CCOCCO
inactive: [5] | [6] | [7]

O=C1CCC(N2C(=O)c3ccccc3C2=O)C(=O)N1 (centres undefined)
inactive: [5] | [6] | [7]

CC/C(=C\C(=N/O)C(N)=O)C(C)[N+](=O)[O-] (centres undefined)
inactive: [5] | [6] | [7]

CC(C)(O)c1coc(S(=O)(=O)NC(=O)Nc2c3c(cc4c2CCC4)CCC3)c1
inactive: [5] | [6] | [7]

COC(=O)c1ccccc1O
inactive: [5] | [6] | [7]

CCCCCCCCCCCCCCCO
inactive: [5] | [6]

COC(=O)c1c(Cl)c(Cl)c(C(=O)OC)c(Cl)c1Cl
inactive: [5] | [6] | [7]

CC1=CC(=O)CC(C)(C)C1
inactive: [5] | [6] | [7]

O=C(O)c1cccc(Oc2ccccc2)c1
inactive: [5] | [6] | [7]

CCN(C(=O)c1cc(C)cc(OC[C@H](C)Nc2ccncc2)c1)C(C)C
inactive: [5] | [6] | [7]

O=C1CCCCCN1
inactive: [5] | [6]

CC(C)=CCC/C(C)=C\CO
inactive: [5] | [6] | [7]

CC(=O)c1ccc2c(c1)[C@H](NC(=O)c1ccc(F)cc1)[C@@H](O)C(C)(C)O2
inactive: [5] | [6] | [7]

O=C1OC(=O)C2C3C=CC(C3)C12 (centres undefined)
inactive: [5] | [6] | [7]

COc1ccc(-n2nc(C(F)F)cc2-c2ccc(S(C)=O)cc2)cc1 (centres undefined)
inactive: [5] | [6] | [7]

CCOCCOCCOCCO
inactive: [5] | [6] | [7]

COCCOc1cc2cc(C(=O)NC3CCN(C(C)C)CC3)n(CC(=O)Nc3ccc(Cl)cn3)c2cn1
inactive: [5] | [6] | [7]

Nc1ccc(Nc2ccccc2)cc1
inactive: [5] | [6] | [7]

C1=CCCC=CCCC=CCC1
inactive: [5] | [6] | [7]

C[C@](N)(Cc1ccc(O)c(O)c1)C(=O)O
inactive: [5] | [6]

C=CC(=C)CCC=C(C)C
inactive: [5] | [6] | [7]

Cc1ccc(C)c(O)c1
inactive: [5] | [6]

COC(=O)CC(=O)OC
inactive: [5] | [6] | [7]

COCCOCCOCCOC
inactive: [5] | [6] | [7]

NC(=O)NO
inactive: [5] | [6] | [7]

CC(O)CN(CCN(CC(C)O)CC(C)O)CC(C)O (centres undefined)
inactive: [5] | [6] | [7]

Clc1nc(Cl)c(Cl)c(Cl)c1Cl
inactive: [5] | [6] | [7]

CCCC(=O)OCC
inactive: [5] | [6] | [7]

Reference: PubChem BioAssay (EPA / NIEHS)
